Experimental data: ChEMBL document CHEMBL3988442, “University of Dundee, Small-Polar-MMV Screening Library” (2021)
The whole screen tested about 38,000 compounds, of which about 1,200 (3.2%) showed an effect of 50% or more. The median lay at about -58%. For the sample, strong results were picked, then their nearest neighbours and some compounds at random.

tested on: Plasmodium falciparum; assay: Calibr Malaria Delayed Death Assay SOP; format: functional, organism-based; parameters: scale not given: in the data most compounds retested in dose-response had high values; conditions: concentration 4.99e-06 (unit not given; other assays of the set use mol/L)

Compound | Percent Effect [%]
CC(C)CC(NCc1cccs1)c1ccccn1 (configuration not stated) | -24.93
Cn1cncc1CN1CCC2(CC1)CCN2c1ncccn1 | -81.78
CSc1nc2ccsc2c(=O)n1CC(=O)N1CCCCC1C (configuration not stated) | -137.7
O=C(NCCN1CCC(c2cccs2)CC1)Nc1cccs1 | 62.79
Cc1cc(CN2CCC3(CC2)CC(Nc2ncccn2)CO3)nn1C.O=C(O)C(F)(F)F (configuration not stated) | -11.8
CC(C)c1nc(CN(C)CC2CCN(CCO)CC2)no1 | -37.31
CN1[C@H](Cn2cccn2)C[C@@H]2CN(Cc3cccs3)CC[C@@H]21.O=C(O)C(F)(F)F.O=C(O)C(F)(F)F.O=C(O)C(F)(F)F | 75.74
O=C(NCC1(O)CCC1)c1c(O)cc(Cl)cc1Cl | -101.6
CCN1Cc2cc(F)ccc2N(C(=O)C2CCC2)CCC1=O | -44.87
Cn1cc(CN2CCC3(CC2)CCN(C(=O)c2cscn2)C3)cn1.O=C(O)C(F)(F)F | -97.69
O=C(Cn1cc(C2CC2)nn1)N(Cc1cccs1)CC1CCCO1 (configuration not stated) | -9.508
COc1ccc2cnn(CC(=O)NC3CCCCC3)c(=O)c2c1OC | -20.95
Cc1ccc(CN(CCN(C)C)C(=O)Cc2cn3ccccc3n2)o1 | -71.99
CC(Cn1cccn1)NCc1nc(-c2cccs2)no1 (configuration not stated) | -237.8
CC(C)OCCC(=O)NCC(c1c(F)cccc1F)N(C)C (configuration not stated) | -18.53
Cn1cc(C[C@H]2[C@H](O)CCN2Cc2ccc(F)cc2)cn1.O=C(O)C(F)(F)F | 1.719
CN(Cc1nc2ccsc2c(=O)[nH]1)C[C@@H]1CCCN2CCCC[C@H]12 | -24.21
O=S(=O)(CCNCc1cccc2c1OCCO2)N1CCOCC1 | 10.69
CC1=C(CCN2CC[C@@H](N3CCC(O)CC3)[C@H](O)C2)C(C)(C)CCC1 | -51.59
COc1ccc(CN2C[C@@H](O)[C@](O)(CNC(=O)c3ccccn3)C2)cc1 | -63.46
CN(Cc1ccco1)[C@@H]1CN(Cc2nccs2)C[C@@H]2CCCO[C@@H]21.O=C(O)C(F)(F)F.O=C(O)C(F)(F)F | 29.14
CCn1cc(CNCC(c2ccc(C)s2)N2CCOCC2)cn1 (configuration not stated) | 64.77
Cc1n[nH]cc1CNC1(Cc2ccc(Br)cc2)CCCCC1 | 36.65

Compound | Percent Effect [%]
CC(C)C(=O)N1CCN(Cc2cnn(C)c2)CC2(CC(=O)N(C)C2)C1.O=C(O)C(F)(F)F (configuration not stated) | -69.27
O=C(O)C(F)(F)F.O=S(=O)(C1CC1)N1CCO[C@H]2[C@@H](Oc3cccnc3)CC[C@@H]21 | -17.81
CCc1nc(CN2CCCC2C(=O)NC2CC2)cs1 (configuration not stated) | -16.64
COc1cc(C)c(S(=O)(=O)CC(=O)N(C)C2CC2)cc1OC | -72.85
CS(=O)(=O)N1CCCC(Cc2cncc(Br)c2)CC1 (configuration not stated) | -9.475
Cn1cc(CN2CCC3(CC2)CN(c2cccnc2)C(=O)CO3)cn1 | -97.96
CNC(=O)C1CCCN1c1nc(C)c2ccccc2n1 (configuration not stated) | -23.49
Cc1cc(OC(F)F)c(C(=O)N2CCC(N(C)C)CC2)s1 | -15.44
O=S(=O)(C1CC1)N1CCC2(COCc3cnc(NCC4CC4)nc32)C1 (configuration not stated) | -35.4
Fc1ccc(CN2CCCCC2Cn2cncn2)c2ncccc12 (configuration not stated) | 64.52
CN1C(Cn2cccn2)C[C@@H]2CN(Cc3nccs3)CC[C@@H]21 (some centres not stated) | -108.4
CO[C@H]1CN(C(C)C)C[C@@H]1NC(=O)Nc1ccc2oc(C)cc2c1 | -10.12
Cc1cc(C(=O)N2CCCC2)ccc1NCc1nc(CC(C)C)no1 | -36.08
CNc1cncc(C2CCCN2Cc2ccnc(N3CCCC3)n2)n1 (configuration not stated) | -40.21
Cn1cc(CNCCOc2ccc(F)c(F)c2)c(-c2cccnc2)n1 | 53.44
COc1cccc(CN(C)C(=O)CN2CC(n3nc(C)cc3C)C2)c1 | 62.45
CN1CCCCc2c1nc1c(c2N)CCCC1 | 64.21
Cc1cc2ccccc2n1CCC(=O)NCCN(C)S(C)(=O)=O | -87.62
O=C(c1ccc(=O)[nH]c1)N1CCCC1c1nc2cc(F)ccc2[nH]1 (configuration not stated) | -157.5
Cc1n[nH]c(C)c1-c1cc(-c2cccc(O)c2)nc(N)c1C#N | -75.89
Cc1ccc(CNC(=O)CNCC2CCN(CCO)CC2)s1 | -48.54
COc1ccc(C(C(=O)O)N(C)CCN2CCCC2)cc1F (configuration not stated) | -71.16
Cc1cc(=O)n2nc(Oc3cc(Cl)cc(Cl)c3)sc2n1 | -6.381

Compound | Percent Effect [%]
Cc1cnc(C(=O)N2CCOCC2C)cn1 (configuration not stated) | -104.7
Cc1ccc(S(=O)(=O)N2CCC(N3CCCCC3)CC2)cc1C | 64.64
O=C(O)C(F)(F)F.O=C1[C@H]2CN(S(=O)(=O)c3ccccc3)C[C@H]2CN1Cc1cccnc1 | 0.7029
Cc1n[nH]c2ncc(CNC3CCN(Cc4ccccn4)CC3)cc12.Cl | -31.75
CCC(=O)N(C)C1CCN(Cc2ncc(C)c(OC)c2C)CC1 | -107.4
O=C(O)C(F)(F)F.O=C(c1ncccn1)N1C[C@H]2CCC[C@@]2(COc2ccccn2)C1 | 12.48
OC1(CNCc2cnc(N3CCOCC3)nc2)CCCCC1 | -76.92
COc1c(CNC2CCc3cc(F)ccc32)c(C)nn1C.Cl (configuration not stated) | 26.33
Cn1ccnc1CN1CCN(CC(O)c2ccc(F)c(F)c2)CC1 (configuration not stated) | -68.2
CC(C)c1nc(C2CCCN2Cc2ccon2)no1 (configuration not stated) | -96.31
CC(NCc1ccc(F)cc1)c1ccc2[nH]c(=O)[nH]c2c1 (configuration not stated) | -45.16
c1coc(-c2nc3c(c(NCc4n[nH]c5c4CCC5)n2)CCNCC3)c1 | 20.11
CCN1CCCN(S(=O)(=O)c2cc3ccccc3o2)CC1 | 83.88
CCN1CCC2(CC1)CC(NC(=O)N(C)C)c1cc(C)ccc12.O=C(O)C(F)(F)F (configuration not stated) | -8.453
Cc1ccc2c(n1)N(CCn1cccn1)CCN(CC1CC1)C2.O=C(O)C(F)(F)F.O=C(O)C(F)(F)F | 77.61
OC1(CN2CCCCC2)CCN(Cc2c[nH]c(CC3CCCC3)n2)C1 (configuration not stated) | 52.98
COc1cc(F)ccc1-c1cc(CO)ccn1 | -93.03
O=C(NCCc1ccncc1)c1ccc(S(=O)(=O)NC2CCC2)cc1 | -25
COCC(=O)N1CCC2(CCN(c3cnn(C)c3)C2=O)C1 (configuration not stated) | -59.68
CN1C(=O)C2(CCN(c3nccc4occc34)CC2)c2ccccc21 | -46.41
CN(CCn1cnc(-c2ccccc2)c1-c1ncc[nH]1)S(C)(=O)=O | -10.43
CNC(=O)C1CCN(c2nc3nc[nH]c(=O)c3s2)CC1 | -123.8
CN(C)CCN(Cc1ccc(Cl)cc1)C(=O)c1ccncc1 | 51.29

Compound | Percent Effect [%]
COc1ccc(C(=O)O)c(OCC(=O)NC(C)c2ccccc2)c1 (configuration not stated) | -10.57
CNCC[C@H]1CC(C)(C)Oc2ccc(OCC3CC3)cc21 | 74.97
CCc1ccccc1OCCNCCc1c[nH]cn1 | 69.73
O=C(Nc1ccccc1Oc1cccc(F)c1)C1CCS(=O)(=O)C1 (configuration not stated) | -81.74
Cc1noc([C@H]2COC[C@H]3CN(C(=O)Cc4cccs4)C[C@H]32)n1 | -60.46
COc1cccc(CN(C)Cn2nc(C(C)(C)C)ccc2=O)c1 | -38.19
CC(c1nc(C(C)(C)C)no1)S(=O)(=O)CC(=O)N(C)C (configuration not stated) | -171.7
CC1CCCN(c2ncc(C(=O)NCc3ccc(F)c(Cl)c3)c(N)n2)C1 (configuration not stated) | -82.32
Cc1nsc(N2CCCN(c3nc(C4CC4)ns3)CC2)n1 | -111.5
CN(C)CCN1CCC(NC2CSCCc3ccccc32)CC1 (configuration not stated) | 75.4
O=C(CCc1cscn1)N1CCCC(c2ccn[nH]2)C1 (configuration not stated) | -83.54
CCN1CCN(c2ccc(F)cc2C(C)NCc2ccccn2)CC1 (configuration not stated) | 85.11
Cc1cccc(OC(C)C(=O)NCC2(N(C)C)CCCC2)c1 (configuration not stated) | 80.49
CCn1nc2c(cc1=O)CN(CCOc1ccccc1C#N)CC2 | -106.3
O[C@H]1CC[C@@H](Cc2cc(-c3ccccn3)on2)O[C@@H]1CNCC1CC1 | -74.71
O=C(COCC(=O)N(c1ccccc1)c1ccccc1)N1CCOCC1 | -115.4
O=C(NS(=O)(=O)c1ccc(Cl)cc1F)c1cccc2c1OCCO2 | -91.83
CCC(CO)N(CC=C(C)C)Cc1ccsc1 (configuration not stated) | 20.66
COCCN(C)C(=O)Cn1cccc(OC)c1=O | -122.8
Cc1nccc(-c2cccc(NCC(=O)N3CCOC(C)C3)c2)n1 (configuration not stated) | -139.7
Cc1nc(C)n(CC2CCCN2CC(=O)Nc2cccnc2)n1 (configuration not stated) | -55.47
CCn1c(C)cc(C(=O)N2CCC(Nc3ccc(C)nn3)CC2)c1C | -49.09
COc1ccccc1N1CCC(CNCc2cccc(OC)c2OC)C1 (configuration not stated) | 55.95
